Screen size: about 30,000 compounds; about 130 (0.43%) were called active. For the sample, actives were picked, then their nearest neighbours and some compounds at random. Values without a mark were called inactive. Rule as the data show it: active = activation above about 65%; inactive = the rest.

The test deals with Lysosomal acid glucosylceramidase (Homo sapiens) (UniProt P04062). Put plainly: raising glucocerebrosidase activity, Gaucher cells – primary screen (AID 784).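 Also: 0% = vehicle wells and 100% = positive control wells.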 To be noted: L444P Gaucher fibroblasts, 4-MU-glucoside fluorescence, 3 days; at 10 µM; hits give high values.
Lysosomal acid glucosylceramidase (Homo sapiens), sequence (P04062 whole entry L483P): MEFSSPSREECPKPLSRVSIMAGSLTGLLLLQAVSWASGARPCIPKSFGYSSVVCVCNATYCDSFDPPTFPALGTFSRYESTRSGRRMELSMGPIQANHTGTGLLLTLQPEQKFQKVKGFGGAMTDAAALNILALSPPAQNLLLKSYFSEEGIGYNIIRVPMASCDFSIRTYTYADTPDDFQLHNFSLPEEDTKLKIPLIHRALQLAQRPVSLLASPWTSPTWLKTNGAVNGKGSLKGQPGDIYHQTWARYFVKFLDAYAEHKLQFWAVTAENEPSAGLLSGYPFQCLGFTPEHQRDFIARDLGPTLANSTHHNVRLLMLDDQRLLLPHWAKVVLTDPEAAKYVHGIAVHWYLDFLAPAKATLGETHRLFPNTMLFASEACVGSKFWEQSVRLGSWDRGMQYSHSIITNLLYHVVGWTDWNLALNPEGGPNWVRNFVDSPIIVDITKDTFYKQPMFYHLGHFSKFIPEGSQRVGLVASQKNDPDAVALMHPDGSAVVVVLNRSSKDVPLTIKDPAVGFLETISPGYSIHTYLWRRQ
On to `O=C(c1c(Cl)nc2sccn12)N1CCCc2ccccc21`, for which the activation was -24.6%. The value for `Cn1c(=O)c2c(nc(CN3CCOCC3)n2Cc2ccccc2)n(C)c1=O` was -2.48%; that for `Cn1cccc1C(=O)NC(=O)COC(=O)Cc1coc2ccc3ccccc3c12` was -54.5%.

Take `CCOC(=O)C1(c2ccccc2)NC(c2ccc(N(C)C)cc2)C2C(=O)N(C)C(=O)C21` (stereo unspecified): the activation was -22.4%. The figure for `COc1cccc(N(CC(=O)Nc2cccc(F)c2)S(C)(=O)=O)c1` is 4.09%; for `CC(=NC1CCN(Cc2ccccc2)CC1)c1c(O)[nH]c(=O)[nH]c1=O` it is -6.5%. The figure for `Cn1c(=O)n(C)c(=O)n(CC(=O)N2CCCCC2)c1=O` is -12.6%.

Turning to `CCC(c1nnnn1Cc1ccccc1)N(Cc1cc2cc(OC)ccc2[nH]c1=O)CC1CCCO1` (stereo unspecified), the activation was -25.6%. The value for `O=C(COc1ccc2c3c(c(=O)oc2c1)CCC3)NC1CCCCC1` was 9.84%; that for `CCC(C)n1[nH]c(=O)cc1N` (stereo unspecified) was 4.55%; that for `O=C(Cn1nnc(-c2ccccc2)n1)NCc1ccccc1` was -40%.

For the molecule `COc1ccc(CC(=O)Nc2ccc3c(c2)CCC3)cc1S(=O)(=O)N1CCOCC1`, the activation is 32.8%. The figure for `COc1ccccc1OCCC(=O)OCC(=O)NC(=O)NC(C)(C)C` is 4.86%. The figure for `O=C(CNCCO)NC12CC3CC(CC(C3)C1)C2` is 10%; for `CC1(C)SC2c3ccccc3C(=O)N2[C@@H]1C(=O)NCc1ccco1` (stereo partly specified) it is -2.64%; for `CCC1SC2=NCCN2C1(O)c1ccc(Cl)cc1` (stereo unspecified) it is -18.2%. For `C=CCn1c(SCc2cc(C(=O)OC)c(C)o2)nnc1-c1ccncc1`, the activation was 31.7%. The figure for `COc1ccc(-c2nnc(SC(C)C#N)o2)cc1` (stereo unspecified) is -2.02%. The figure for `Cc1ccc(OCCCC(=O)N2CCOCC2)c(C)c1` is 9.81%; for `CC(=O)Nc1cccc(NC(=O)c2c(-c3ccccc3)noc2C)c1` it is -9.69%.

Take `CCOC(=O)C(CCOc1cccc(CC)c1)C(=O)OCC`: the activation is -0.5%. Consider `CCCn1c(SCC(=O)Nc2cccc(C(=O)OCC)c2)nnc1-c1ccoc1C`, for which the activation is -19.7%. For the molecule `C=CCn1c(N)c(S(=O)(=O)c2cccs2)c2nc3ccccc3nc21`, the activation was -13.8%. The figure for `Cc1nc2cc(-c3ccc(F)cc3)nn2c(N2CCOCC2)c1C` is 4.6%; for `Nn1c(SCC(=O)NC(=O)NC2CCCC2)nnc1-c1ccccc1F` it is 2.97%.

As for `Cc1c(NC(=O)Nc2ccccc2Cl)sc(=S)n1C`, the activation was -15.8%. As to `CC1CCCC(NC(=O)CSc2nccn2C)C1C` (stereo unspecified), the activation is -8.08%.

As for `Cc1cc(C)c(S(=O)(=O)NCCCN2CCOCC2)cc1Br`, the activation is 17.8%. The value for `COc1ccccc1C(=O)Oc1ccc(N2C(=O)CCC2=O)cc1` was 4.62%.

With `Cc1ccc(-c2nc(COC(=O)c3c(C)noc3C)cs2)cc1`, the activation is 4.07%.

In the case of `COC(=O)c1cn(-c2ccccc2)nc1-c1cccnc1`, the activation is 64.9%. The figure for `Cc1ccc(-c2noc(CCC(N)=O)n2)cc1` is 1.93%. On to `CCc1c(C)sc(NC(=O)OC)c1C(=O)N1CCOCC1`, for which the activation is -9.88%. The figure for `CCCCc1nc2ccccc2c(=O)n1NC(=O)c1c(O)c2cccc3c2n(c1=O)CC3` is 3.98%; for `CCOC(=O)CC1C(=O)NCCN1C(=O)COc1ccc(Br)cc1C` (stereo unspecified) it is -21.1%; for `O=C(Nc1ccccc1)c1cccnc1Nc1ccccc1` it is -10.1%.

For `Cc1ccc(NC(=O)CS(=O)CC(=O)N(c2ccccc2)C(C)C(=O)NC2CCCC2)cc1` (stereo unspecified), the activation is 0.43%.

For `CCCn1c(SCC(=O)N2CCc3ccccc32)nnc1-c1ccncc1`, the activation was -11%. The value for `O=C(COc1ccccc1)N1CCc2ccccc2C1` was -2.86%; that for `Cn1c(=O)[nH]c(=O)c2c1nc(N1CCCCCC1)n2CC(=O)c1ccccc1` was -1.4%; that for `C=C(C)Cn1c(SCC(=O)NCc2ccco2)nc2sc3c(c2c1=O)CCC3` was -21.3%. The figure for `CC(Cc1cccs1)NC(=O)NC1CCCCC1` (stereo unspecified) is -0.56%; for `CCOC(=O)c1c(NC(=O)CCC(=O)NCc2ccco2)sc2c1CCCC2` it is -3.62%; for `O=C(COc1ncnc2ccccc12)NC(=O)NCc1ccccc1` it is -9.58%. The figure for `Cc1ccsc1C(=O)OCC(=O)c1cc2ccccc2o1` is 6.97%. Turning to `NC(=NC(=O)c1ccccc1)C1=C(O)CCC1=O`, the activation was 0%. The figure for `CC1Cc2ccccc2N1C(=O)Cn1cnc2ccccc2c1=O` (stereo unspecified) is -14.5%; for `Cc1ccsc1CNn1cnnc1SCc1ccccc1F` it is -2.23%. The value for `O=C(O)Cc1ccc(NC(=O)c2cccs2)cc1` was -9.31%. The figure for `CN1CCC2(CC1)NC(=O)NC2=O` is -11.5%; for `C=CCn1cnc2scc(-c3ccccc3)c2c1=O` it is -7.71%; for `O=C(COC(=O)c1ccc(Oc2ccccc2)cc1)Nc1nnc(-c2ccccc2)o1` it is -9.15%.

On to `CCOC(=O)c1cc2c(n(-c3ccc(C)cc3)c1=O)CCCC2=O`, for which the activation is -11%.

`CCCOc1cccc(C(=O)Nc2nnn(CCC)n2)c1`: the activation was -14.1%. The figure for `CCN(CC)S(=O)(=O)c1cccc(C(=O)Nc2ccccc2)c1` is -3.99%; for `CC(=O)OCc1cc2cc(C)ccc2[nH]c1=O` it is -12%; for `COc1ccccc1N1CC(O)=C(c2nc3ccccc3s2)C1=N` it is 8.76%. In the case of `CC(C)C[C@H](NC(=O)NCCc1ccc(Cl)cc1)C(=O)O`, the activation is -14.7%.

For the molecule `OC(COc1ccccc1)Cn1cc(Br)cn1` (stereo unspecified), the activation was -62.4%. On to `Cc1cc(C)c2nc(N3CCCC3)c(C#N)cc2c1`, for which the activation was 18.1%. The figure for `CCc1c(C)nc2ncnn2c1N1CCC(C(=O)NCc2ccc3c(c2)OCO3)CC1` is 9.86%.

For the molecule `CCOC(=O)C1CCCN(C(=O)c2cncc(Br)c2)C1` (stereo unspecified), the activation is -20.7%. The figure for `COc1ccccc1N1CCN(C(=O)Cn2nnc(-c3cccs3)n2)CC1` is -45%. The value for `O=C(NC1CCN(Cc2ccccc2)CC1)c1ccccc1F` was -0.98%; that for `Fc1ccccc1CCNc1nnnn1-c1ccccc1` was -5.46%; that for `COc1ccc(CCn2nnnc2C(c2ccccc2)N2CCN(C)CC2)cc1OC` (stereo unspecified) was -1.68%. Consider `CCOC(=O)c1ccccc1NC(=O)CC1Nc2ccccc2NC1=O` (stereo unspecified), for which the activation was -13.8%. The value for `O=C(NCc1ccccn1)c1cc2ccccc2oc1=O` was -7.53%; that for `COC(=O)N1CN(C(=O)OC)CN(C(=O)OC)C1` was -8.85%; that for `O=[n+]1c2c(n([O-])c3cc(Br)ccc31)CCC2` was 30.8%. The figure for `Cc1cc(C)c2c(c1)cc(C)c1nnc(SCC(=O)Nc3cc(C)on3)n12` is -30.3%. On to `COc1ccccc1N1CCN(C(=O)CSc2nnc(-c3ccoc3C)o2)CC1`, for which the activation is 7.59%. The figure for `O=C(OCc1nnc(-c2ccccc2)o1)c1ccc2c(c1)C(=O)N(CCc1ccccc1)C2=O` is -2.93%; for `CCc1cc(=O)oc2cc(C)cc(OC(C)C(=O)O)c12` (stereo unspecified) it is 12.8%; for `CC(C)N(C(=O)Cn1c(SCC(=O)N2CCN(c3ccccc3)CC2)nc2ccccc21)C(C)C` it is -5.29%. Turning to `O=C1CN(C(=O)COC(=O)C2CC(=O)N(Cc3ccco3)C2)c2ccccc2N1` (stereo unspecified), the activation is 4.58%. The value for `COc1ccc(C(=O)Cn2nnc(-c3ccc(N4CCOCC4)cc3)n2)cc1OC` was -17.5%. The value for `CCOC(=O)C(C)Oc1cccc2c(=O)n(CC(=O)N3CCc4ccccc43)ccc12` (stereo unspecified) was 3.53%; that for `Cc1cccc2nc(CNc3ccc(F)cc3)cn12` was -22.2%; that for `Cc1ccc(OCc2nc(C#N)c(N3CCCC3)o2)cc1` was -34.7%. The value for `CCC(=O)Nc1nc(OC)cc(OC)n1` was -18.3%.

These data come from PubChem BioAssay AID784 (The Scripps Research Institute Molecular Screening Center, 2007).
